{"source": "the supplement of paper PMC12808144", "note": "A number with no mark means an inactive call."}
{"system": "Mel-DCC-11-R", "test": "cell viability relative to DMSO control (fraction of DMSO control); higher = less cytotoxic, active = 0.8 or less", "conditions": "1 µM; 120 h; vemurafenib co-treatment 0 µM", "in_short": "(§1)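 Patient-derived Mel-DCC-11, its resistant subline Mel-DCC-11-R (alone and with 8 µM of its selecting drug) and NHEM-hTERT immortalized melanocytes were exposed for 120 h to 315 approved anti-cancer drugs at 1 µM in duplicate. Luminescence was read with ATPlite 1step. Viability was normalised to vehicle controls and averaged over duplicates.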"}
{"smiles": "CC[C@]1(O)C[C@H]2CN(CCc3c([nH]c4ccccc34)[C@@](C(=O)OC)(c3cc4c(cc3OC)N(C=O)[C@H]3[C@@](O)(C(=O)OC)[C@H](OC(C)=O)[C@]5(CC)C=CCN6CC[C@]43[C@@H]65)C2)C1.O=S(=O)(O)O", "note": "[Vincristine sulfate]", "cell viability": "0.455 (active)"}
{"smiles": "O=c1cc(O)c(Cl)c[nH]1", "note": "[Gimeracil]", "cell viability": 0.944}
{"smiles": "CN(C)c1nc(N(C)C)nc(N(C)C)n1", "note": "[Altretamine]", "cell viability": 0.973}
{"smiles": "COc1cc2c(Oc3ccc4[nH]c(C)cc4c3F)ncnc2cc1OCCCN1CCCC1", "note": "[Cediranib]", "cell viability": 0.853}
{"smiles": "O=c1ccn([C@@H]2O[C@H](CO)[C@@H](O)[C@H]2O)c(=O)[nH]1", "note": "[Uridine]", "cell viability": 0.931}
{"smiles": "CN(CCOc1ccc(CC2SC(=O)NC2=O)cc1)c1ccccn1.O=C(O)/C=C\\C(=O)O", "note": "(configuration not stated) [Rosiglitazone maleate]", "cell viability": 0.97}
{"smiles": "CCOC(=O)[C@@H](N)Cc1ccc(-c2cc(O[C@H](c3ccc(Cl)cc3-n3ccc(C)n3)C(F)(F)F)nc(N)n2)cc1.O=C(O)CNC(=O)c1ccccc1", "note": "[Telotristat Etiprate]", "cell viability": 1.08}
{"smiles": "CC1=C(/C=C/C(C)=C/C=C/C(C)=C/C=C/C=C(C)/C=C/C=C(C)/C=C/C2=C(C)CCCC2(C)C)C(C)(C)CCC1", "note": "[Beta-Carotene]", "cell viability": 0.829}
{"smiles": "COc1cc2c(cc1O)CC[C@@H]1[C@@H]2CC[C@]2(C)[C@@H](O)CC[C@@H]12", "note": "[2-Methoxyestradiol]", "cell viability": 1.29}
{"smiles": "CCCCCCCCCCCCCCCCCCOCC(O)CO", "note": "(configuration not stated) [Batyl alcohol]", "cell viability": 0.92}
{"smiles": "COc1cccc2c1C(=O)c1c(O)c3c(c(O)c1C2=O)C[C@@](O)(C(=O)CO)C[C@@H]3O[C@H]1C[C@H](N)[C@H](O)[C@H](C)O1.Cl", "note": "[Doxorubicin hydrochloride]", "cell viability": "0.166 (active)"}
{"smiles": "COC(=O)Nc1nc2ccc(C(=O)c3cccs3)cc2[nH]1", "note": "[Nocodazole]", "cell viability": 0.823}
{"smiles": "CN(C)CCCN1c2ccccc2Sc2ccc(Cl)cc21.Cl", "note": "[Chlorpromazine hydrochloride]", "cell viability": 1.06}
{"smiles": "CNC(=O)c1cc(Oc2ccc(NC(=O)Nc3ccc(Cl)c(C(F)(F)F)c3)cc2)ccn1", "note": "[Sorafenib]", "cell viability": 0.898}
{"smiles": "COc1c2occc2cc2ccc(=O)oc12", "note": "[8-Methoxypsoralen]", "cell viability": 1.05}
{"smiles": "CC(=O)Nc1cccc(-n2c(=O)n(C3CC3)c(=O)c3c(Nc4ccc(I)cc4F)n(C)c(=O)c(C)c32)c1", "note": "[Trametinib]", "cell viability": "0.206 (active)"}
{"smiles": "CS(=O)(=O)c1ccc(C(=O)Nc2ccc(Cl)c(-c3ccccn3)c2)c(Cl)c1", "note": "[Vismodegib]", "cell viability": 0.807}
{"smiles": "COc1ccc(C(Cl)=C(c2ccc(OC)cc2)c2ccc(OC)cc2)cc1", "note": "[Chlorotrianisene]", "cell viability": 0.86}
{"smiles": "CCCS(=O)(=O)Nc1ccc(F)c(C(=O)c2c[nH]c3ncc(-c4ccc(Cl)cc4)cc23)c1F", "note": "[Vemurafenib]", "cell viability": 0.991}
{"smiles": "N#Cc1ccc(C(c2ccc(C#N)cc2)n2cncn2)cc1", "note": "[Letrozole]", "cell viability": 1.08}
{"smiles": "Nc1nc(=O)c2c(CCc3ccc(C(=O)N[C@@H](CCC(=O)[O-])C(=O)[O-])cc3)c[nH]c2[nH]1.[Na+].[Na+]", "note": "[Pemetrexed Disodium Hydrate]", "cell viability": 1.11}
{"smiles": "Cl.Cl.Cl.Cl.Cl.Cl.Cl.Cl.c1cc(CN2CCCNCCNCCCNCC2)ccc1CN1CCCNCCNCCCNCC1", "note": "[AMD 3100 octahydrochloride]", "cell viability": 0.999}
{"smiles": "O=c1[nH]cc(F)c(=O)[nH]1", "note": "[Fluorouracil]", "cell viability": 1.14}
{"smiles": "Cc1coc2c1C(=O)C(=O)c1c-2ccc2c(C)cccc12", "note": "[Tanshinone I]", "cell viability": 1.03}
{"smiles": "NC(=O)c1ncn([C@@H]2O[C@H](CO)[C@@H](O)[C@H]2O)c1N", "note": "[AICAR (Acadesine)]", "cell viability": 1.12}
{"smiles": "Cc1c(C(=O)Nc2ccc(N3C[C@@H](C)O[C@@H](C)C3)nc2)cccc1-c1ccc(OC(F)(F)F)cc1", "note": "[Sonidegib]", "cell viability": 1.03}
{"system": "Mel-DCC-11-R", "test": "cell viability relative to DMSO control (fraction of DMSO control); higher = less cytotoxic, active = 0.8 or less", "conditions": "1 µM; 120 h; vemurafenib co-treatment 8 µM", "in_short": "as §1"}
{"smiles": "CC[C@]1(O)C[C@H]2CN(CCc3c([nH]c4ccccc34)[C@@](C(=O)OC)(c3cc4c(cc3OC)N(C=O)[C@H]3[C@@](O)(C(=O)OC)[C@H](OC(C)=O)[C@]5(CC)C=CCN6CC[C@]43[C@@H]65)C2)C1.O=S(=O)(O)O", "note": "[Vincristine sulfate]", "cell viability": "0.242 (active)"}
{"smiles": "O=c1cc(O)c(Cl)c[nH]1", "note": "[Gimeracil]", "cell viability": 1.13}
{"smiles": "CN(C)c1nc(N(C)C)nc(N(C)C)n1", "note": "[Altretamine]", "cell viability": 0.92}
{"smiles": "COc1cc2c(Oc3ccc4[nH]c(C)cc4c3F)ncnc2cc1OCCCN1CCCC1", "note": "[Cediranib]", "cell viability": "0.728 (active)"}
{"smiles": "O=c1ccn([C@@H]2O[C@H](CO)[C@@H](O)[C@H]2O)c(=O)[nH]1", "note": "[Uridine]", "cell viability": 1.09}
{"smiles": "CN(CCOc1ccc(CC2SC(=O)NC2=O)cc1)c1ccccn1.O=C(O)/C=C\\C(=O)O", "note": "(configuration not stated) [Rosiglitazone maleate]", "cell viability": 1.12}
{"smiles": "CCOC(=O)[C@@H](N)Cc1ccc(-c2cc(O[C@H](c3ccc(Cl)cc3-n3ccc(C)n3)C(F)(F)F)nc(N)n2)cc1.O=C(O)CNC(=O)c1ccccc1", "note": "[Telotristat Etiprate]", "cell viability": 1.07}
{"smiles": "CC1=C(/C=C/C(C)=C/C=C/C(C)=C/C=C/C=C(C)/C=C/C=C(C)/C=C/C2=C(C)CCCC2(C)C)C(C)(C)CCC1", "note": "[Beta-Carotene]", "cell viability": 0.851}
{"smiles": "COc1cc2c(cc1O)CC[C@@H]1[C@@H]2CC[C@]2(C)[C@@H](O)CC[C@@H]12", "note": "[2-Methoxyestradiol]", "cell viability": 0.985}
{"smiles": "CCCCCCCCCCCCCCCCCCOCC(O)CO", "note": "(configuration not stated) [Batyl alcohol]", "cell viability": 0.995}
{"smiles": "COc1cccc2c1C(=O)c1c(O)c3c(c(O)c1C2=O)C[C@@](O)(C(=O)CO)C[C@@H]3O[C@H]1C[C@H](N)[C@H](O)[C@H](C)O1.Cl", "note": "[Doxorubicin hydrochloride]", "cell viability": "0.171 (active)"}
{"smiles": "COC(=O)Nc1nc2ccc(C(=O)c3cccs3)cc2[nH]1", "note": "[Nocodazole]", "cell viability": "0.518 (active)"}
{"smiles": "CN(C)CCCN1c2ccccc2Sc2ccc(Cl)cc21.Cl", "note": "[Chlorpromazine hydrochloride]", "cell viability": 1.11}
{"smiles": "CNC(=O)c1cc(Oc2ccc(NC(=O)Nc3ccc(Cl)c(C(F)(F)F)c3)cc2)ccn1", "note": "[Sorafenib]", "cell viability": 1.2}
{"smiles": "COc1c2occc2cc2ccc(=O)oc12", "note": "[8-Methoxypsoralen]", "cell viability": 1.19}
{"smiles": "CC(=O)Nc1cccc(-n2c(=O)n(C3CC3)c(=O)c3c(Nc4ccc(I)cc4F)n(C)c(=O)c(C)c32)c1", "note": "[Trametinib]", "cell viability": "0.165 (active)"}
{"smiles": "CS(=O)(=O)c1ccc(C(=O)Nc2ccc(Cl)c(-c3ccccn3)c2)c(Cl)c1", "note": "[Vismodegib]", "cell viability": 0.892}
{"smiles": "COc1ccc(C(Cl)=C(c2ccc(OC)cc2)c2ccc(OC)cc2)cc1", "note": "[Chlorotrianisene]", "cell viability": 0.833}
{"smiles": "CCCS(=O)(=O)Nc1ccc(F)c(C(=O)c2c[nH]c3ncc(-c4ccc(Cl)cc4)cc23)c1F", "note": "[Vemurafenib]", "cell viability": 0.905}
{"smiles": "N#Cc1ccc(C(c2ccc(C#N)cc2)n2cncn2)cc1", "note": "[Letrozole]", "cell viability": 1.06}
{"smiles": "Nc1nc(=O)c2c(CCc3ccc(C(=O)N[C@@H](CCC(=O)[O-])C(=O)[O-])cc3)c[nH]c2[nH]1.[Na+].[Na+]", "note": "[Pemetrexed Disodium Hydrate]", "cell viability": 1.13}
{"smiles": "Cl.Cl.Cl.Cl.Cl.Cl.Cl.Cl.c1cc(CN2CCCNCCNCCCNCC2)ccc1CN1CCCNCCNCCCNCC1", "note": "[AMD 3100 octahydrochloride]", "cell viability": 0.984}
{"smiles": "O=c1[nH]cc(F)c(=O)[nH]1", "note": "[Fluorouracil]", "cell viability": 1.06}
{"smiles": "Cc1coc2c1C(=O)C(=O)c1c-2ccc2c(C)cccc12", "note": "[Tanshinone I]", "cell viability": 0.825}
{"smiles": "NC(=O)c1ncn([C@@H]2O[C@H](CO)[C@@H](O)[C@H]2O)c1N", "note": "[AICAR (Acadesine)]", "cell viability": 1.21}
{"smiles": "Cc1c(C(=O)Nc2ccc(N3C[C@@H](C)O[C@@H](C)C3)nc2)cccc1-c1ccc(OC(F)(F)F)cc1", "note": "[Sonidegib]", "cell viability": 1.2}
